Values joined by “and” are separate entries in the source; they are usually repeats but may differ in a detail not shown here. Equal entries are not always repeated. Out of some 5,500 compounds screened, about 2,000 (36%) were called active. About 18% were inconclusive and are not listed. Rule as the data show it: active = normalized growth mostly below about 0.91 (no sharp cut-off); inconclusive = no clear call, values can overlap the other calls; inactive = mostly above about 0.92. This is one part of the list.
Test: chemical genetic growth profiling, strain panel (AID 1159580);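 also: tested at 20 µM; growth read once vehicle control cultures reached saturation at 30 °C; 1 = growth at the plate median or of vehicle wells; lower values mean less growth of the strain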
Settings: S. cerevisiae deletion strains, growth OD

Measured: normalized growth

COc1ccc(CN(CCN(C)C)c2ccccn2)cc1
inactive: locus YAL013W, strain DEP1, stronger effect = lower value 0.971 | locus YAL021C, strain ccr4, stronger effect = lower value 1.01 | locus YAL026C, strain drs2, stronger effect = lower value 1.03 | locus YAL030W, strain snc1, stronger effect = lower value 0.999 | locus YAL040C, strain CLN3, stronger effect = lower value 0.955 | locus YBL061C, strain skt5, stronger effect = lower value 1.01 | locus YBR009C, strain hhf1, stronger effect = lower value 0.986 | locus YBR021W, strain FUR4, stronger effect = lower value 0.995 | locus YBR023C, strain chs3, stronger effect = lower value 1.03 | locus YBR171W, strain sec66, stronger effect = lower value 1.02 | locus YBR229C, strain ROT2, stronger effect = lower value 0.991 | locus YBR231C, strain swc5, stronger effect = lower value 1.02 | locus YBR279W, strain paf1, stronger effect = lower value 1.01 | locus YCL011C, strain gbp2, stronger effect = lower value 1.03 | locus YCL016C, strain dcc1, stronger effect = lower value 1.03 | locus YCL029C, strain bik1, stronger effect = lower value 0.989 | locus YCL061C, strain MRC1 (second series), stronger effect = lower value 0.986 | locus YCL069W, strain vba3, stronger effect = lower value 1.01 | locus YCR088W, strain abp1, stronger effect = lower value 1.02 | locus YDL005C, strain med2, stronger effect = lower value 1.03 | locus YDL035C, strain GPR1, stronger effect = lower value 0.996 | locus YDL040C, strain nat1, stronger effect = lower value 1.01 | locus YDL074C, strain BRE1, stronger effect = lower value 1.01 | locus YDL101C, strain DUN1, stronger effect = lower value 0.993 | locus YDL134C, strain PPH21, stronger effect = lower value 0.995 | locus YDL185W, strain tfp1, stronger effect = lower value 0.951 | locus YDL192W, strain arf1, stronger effect = lower value 0.978 | locus YDR001C, strain nth1, stronger effect = lower value 1.01 | locus YDR069C, strain doa4, stronger effect = lower value 1.01 | locus YDR101C, strain arx1, stronger effect = lower value 0.982 | locus YDR137W, strain rgp1, stronger effect = lower value 1.04 | locus YDR150W, strain NUM1, stronger effect = lower value 1.02 | locus YDR159W, strain sac3, stronger effect = lower value 0.992 | locus YDR162C, strain NBP2, stronger effect = lower value 0.992 | locus YDR195W, strain ref2 0.966 | locus YDR297W, strain sur2, stronger effect = lower value 1.01 | locus YDR318W, strain mcm21, stronger effect = lower value 0.989 | locus YDR334W, strain swr1, stronger effect = lower value 1 | locus YDR335W, strain msn5, stronger effect = lower value 1.03 | locus YDR363W, strain ESC2, stronger effect = lower value 1 | locus YDR388W, stronger effect = lower value 0.998 | locus YDR392W, strain spt3, stronger effect = lower value 1.04 | locus YDR502C, strain sam2, stronger effect = lower value 0.979 | locus YEL003W, strain gim4, stronger effect = lower value 1.02 | locus YEL037C, strain rad23, stronger effect = lower value 1.01 | locus YEL061C, strain CIN8 (second series), stronger effect = lower value 1.02 | locus YEL061C, strain CIN8, stronger effect = lower value 0.999 | locus YER002W, strain NOP16, stronger effect = lower value 1 | locus YER015W, strain faa2, stronger effect = lower value 1.03 | locus YER016W, strain bim1, stronger effect = lower value 1.02 | locus YER110C, stronger effect = lower value 0.968 | locus YER111C, strain swi4, stronger effect = lower value 1.01 | locus YER155C, strain BEM2 (second series), stronger effect = lower value 1.02 | locus YER155C, strain BEM2, stronger effect = lower value 0.983 | locus YER167W, strain BCK2, stronger effect = lower value 1 | locus YFR010W, strain ubp6, stronger effect = lower value 1 | locus YGL078C, strain dbp3, stronger effect = lower value 0.998 | locus YGL086W, strain mad1, stronger effect = lower value 0.988 | locus YGL167C, strain pmr1, stronger effect = lower value 1.02 | locus YGL173C, strain kem1, stronger effect = lower value 1.02 | locus YGL227W, strain vid30, stronger effect = lower value 1.01 | locus YGL240W, strain doc1, stronger effect = lower value 0.991 | locus YGL248W, strain PDE1, stronger effect = lower value 0.999 | locus YGL253W, strain hxk2, stronger effect = lower value 1.03 | locus YGR078C, strain PAC10, stronger effect = lower value 0.983 | locus YGR135W, strain pre9, stronger effect = lower value 0.988 | locus YGR229C, strain SMI1, stronger effect = lower value 1.01 | locus YGR252W, strain gcn5, stronger effect = lower value 1.12 | locus YHR013C, strain ard1, stronger effect = lower value 1.08 | locus YHR027C, strain rpn1, stronger effect = lower value 1.02 | locus YHR030C, strain SLT2, stronger effect = lower value 0.992 and 1.05 | locus YHR079C, strain IRE1 (second series), stronger effect = lower value 0.987 | locus YHR079C, strain IRE1, stronger effect = lower value 1.06 | locus YHR094C, strain hxt1, stronger effect = lower value 0.981 | locus YHR129C, strain ARP1, stronger effect = lower value 1 | locus YHR142W, strain chs7, stronger effect = lower value 1.05 | locus YHR200W, strain rpn10, stronger effect = lower value 0.993 | locus YIL066C, strain RNR3, stronger effect = lower value 0.995 | locus YIL073C, strain SPO22, stronger effect = lower value 0.916 | locus YIL125W, strain kgd1, stronger effect = lower value 0.973 | locus YIR030C, strain dcg1, stronger effect = lower value 0.99 | locus YJL092W, strain hpr5, stronger effect = lower value 1.02 | locus YJL095W, strain BCK1 (second series), stronger effect = lower value 1 | locus YJL095W, strain BCK1, stronger effect = lower value 1.01 and 1.03 | locus YJL115W, strain asf1, stronger effect = lower value 1.02 | locus YJL129C, strain trk1, stronger effect = lower value 1.03 | locus YJL134W, strain LCB3, stronger effect = lower value 0.989 | locus YJL154C, strain vps35, stronger effect = lower value 1.02 | locus YJL164C, strain tpk1, stronger effect = lower value 1.02 | locus YJL166W, strain qcr8, stronger effect = lower value 1.01 | locus YJL168C, strain set2, stronger effect = lower value 0.993 | locus YJL187C, strain SWE1 (second series), stronger effect = lower value 0.985 | locus YJR043C, strain POL32, stronger effect = lower value 1.01

Reference: PubChem BioAssay AID1159580 (chemical genetic matrix, 2015)
